Assay outcomes (PubChem BioAssay)
FadD28 binding: inhibitors of FadD28 bisubstrate probe binding, primary screen, biochemical, fluorescence polarization, single point. Mycobacterium tuberculosis FadD28 fatty-acid-AMP ligase. inhibition, % at 12.5 µM. hit rate 0.22% among 360,000. AID 588549, 2011; in the data active means inhibition above about 8.5%, passing the limit was not always enough
TcdB inh: TcdB glycohydrolase inhibitors, primary screen, biochemical, single point, plate reader; Toxin B (Clostridioides difficile), P18177; AID 652162, 2013; hit rate 0.24% among 350,000; TcdB glycohydrolase enzymatic assay; inhibition, % at 9.99 µM; in the data active means inhibition above about 10%
PfHsp40 yeast: rescue of yeast from PfHsp40 toxicity, primary screen, S. cerevisiae, ATP luminescence; S. cerevisiae expressing PfHsp40, growth rescue; growth rescue, % at 12.5 µM; hit rate 0.68% among 340,000; in the data active means growth rescue above about 28%, passing the limit was not always enough;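 further: yeast W303a lacking pdr1 and pdr3 grown in galactose medium; growth measured after three days at 30 °C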
PrP UTR inh: inhibition of PrP 5' UTR reporter expression; cell-based PrP 5' UTR mRNA reporter, plate reader; inhibition, % (concentration not given with the values); hit rate 0.35% among 340,000; AID 488862, 2010; in the data active means inhibition above about 52%; further: 0 = median of the neutral control wells
Mtb BioA inh: M. tuberculosis BioA enzyme inhibitors, primary screen, biochemical, plate reader, single point, HTS. 7,8-diaminopelargonic acid synthase BioA (Mycobacterium tuberculosis). hit rate 0.096% among 360,000. inhibition, % at 9.99 µM. purified M. tuberculosis BioA enzyme; in the data active means inhibition above about 40%
Y pestis TopoI: Yersinia pestis topoisomerase I inhibitors, primary screen, biochemical, cleavage product accumulation, plate reader, single point; DNA topoisomerase I (Yersinia pestis CO92); Y. pestis Topo-I cleavage product accumulation; activity, % at 10 µM; hit rate 0.064% among 360,000; AID 504884, 2011; in the data active means activity above about 50%, passing the limit was not always enough
Starred values were filed as active, the others as inactive; ? = inconclusive; · = not tested or not shown. The list is not random: actives were taken first. Their share in the collection is about 1.2%.

SMILES | FadD28 binding | TcdB inh | PfHsp40 yeast | PrP UTR inh | Mtb BioA inh | Y pestis TopoI
CCOc1ccc2[nH]c(=O)c(CN(Cc3cccnc3)C(=O)Nc3ccccc3OC)cc2c1 | 0.2 | · | -1.4 | -19.0 | -1.3 | 20.9
O=C(O)c1cccc(S(=O)(=O)Nc2cc(Cl)ccc2Cl)c1 | -3.2 | -0.4 | -1.1 | -20.2 | · | 0.5
O=C(COc1ccc2ccccc2c1)Nc1ccncc1 | -8.8 | 1.3 | -0.3 | -26.4 | · | -0.8
COc1ccc(NC(=O)N(C)C[C@H]2Oc3ccc(NC(=O)Nc4ccc5c(c4)OCO5)cc3C(=O)N([C@H](C)CO)C[C@@H]2C)cc1 | 5.4 | 0.8 | 54.3* | -31.5 | -3.7 | 4.2
C[C@H](CO)N1C[C@H](C)[C@@H](CN(C)S(=O)(=O)c2ccccc2)Oc2ccc(NC(=O)Nc3ccc(F)cc3)cc2C1=O | · | 0.1 | · | · | 4.0 | ·
CCSc1nc2c([nH]1)c(=O)n(C)c(=S)n2C | -2.0 | 2.3 | 1.5 | -13.9 | -1.6 | 3.1
Cc1cc2c(cc1S(=O)(=O)NCc1ccccc1)OCC(=O)N2 | -0.5 | 0.6 | 0.0 | 2.8 | 0.7 | 1.0
O=C(Nc1ccc2c(c1)OCCO2)c1cccc(Cl)c1 | -2.8 | 4.0 | 5.1 | -76.3 | 2.0 | -11.2
O=C(NCCCN1CCOCC1)c1cccc(NC(=O)c2ccccc2)c1 | -1.1 | 1.1 | 122.2* | -23.7 | 7.7 | 0.4
Cc1cc(NC(=O)CSc2cn(CCNC(=O)c3ccccc3)c3ccccc23)no1 | -3.4 | · | -1.0 | -11.4 | -0.6 | 12.1
CC(C)C[C@H]1COCc2cn(nn2)CC[C@@H](Cc2ccccc2)C(=O)N1 | · | -0.5 | · | · | · | ·
CO[C@@H]1CN(C)C(=O)c2cc(NC(=O)c3cnccn3)ccc2OC[C@H](C)N(C(=O)C2CC2)C[C@H]1C | · | 0.9 | · | · | 4.6 | ·
O=[N+]([O-])c1cccc(CN2CCN(c3cccc4[nH]ccc34)CC2)c1 | -2.2 | 5.0 | 1.0 | -19.6 | 0.6 | -7.9
CCN(CC)c1ccc(/C=C(\C#N)C(=O)c2ccc(Br)cc2)cc1 | 27.8* | · | 0.0 | -19.2 | · | 25.7
COCC(=O)N1C[C@H](C)[C@@H](OC)CN(C)C(=O)c2ccc(NC(=O)c3ccc(OC)cc3)cc2OC[C@H]1C | · | · | · | · | 0.3 | ·
COc1cc2[nH]c(=S)nc(NCCC(C)C)c2cc1OC | -0.3 | 10.0* | -0.8 | -13.0 | · | -8.8
Cc1ccc(C2CC2C(=O)NNC(=S)Nc2cccc(Cl)c2)cc1 (stereo not given) | -13.6 | · | 78.7* | -20.1 | 3.2 | 0.2
O=C(O)CN1C(=O)NC2(CCOc3ccccc32)C1=O (stereo not given) | -1.7 | 2.6 | 0.5 | -13.8 | -0.2 | 1.7
COc1ccc2c3c(n(C)c2c1)[C@@H](CO)N(C(=O)C1CCCC1)CC31CCN(CC2CCCC2)CC1 | · | -2.1 | · | · | · | ·
O=C1N(c2ccc3c(c2)OCCO3)C(c2ccccc2)C1(F)F (stereo not given) | -4.8 | 1.4 | 43.4* | -7.0 | · | 3.1
CC(=O)Nc1cccc(-c2cc(-c3c(Cl)cccc3Cl)no2)c1 | -4.1 | 1.1 | 356.9* | -0.1 | · | 2.8
COc1ccc(NC(=O)N(C)C[C@@H]2Oc3ccc(NS(=O)(=O)c4ccc(Cl)cc4)cc3C(=O)N([C@@H](C)CO)C[C@H]2C)cc1 | · | -0.1 | · | · | -2.6 | ·
CCOC(=O)[C@@H]1[C@H]2COc3ccccc3[C@H]2N2C(=O)N(c3ccc(C(F)(F)F)cc3)C(=O)[C@]12C | -5.8 | 1.3 | 92.2* | -31.9 | -0.2 | 11.0
CCOC(=O)NC1Cc2ccccc2C1Sc1ccccn1 (stereo not given) | -1.9 | 1.8 | 53.9* | -16.4 | 3.2 | 3.4
CC(=NNC(=S)Nc1ccc(C)cc1)c1ccccn1 | 1.0 | -0.8 | 0.2 | 4.7 | · | 7.9
SMILES | FadD28 binding | TcdB inh | PfHsp40 yeast | PrP UTR inh | Mtb BioA inh | Y pestis TopoI
CCc1ccc(C(C)NC(=S)NCc2ccc(F)cc2)cc1 (stereo not given) | -2.7 | 0.7 | 227.2* | 9.7 | 1.1 | 12.6
O=C(N/N=C/c1ccncc1)c1cc2ccccc2cc1O | -4.1 | -0.3 | 187.2* | -18.0 | 1.5 | -12.2
CCC(C)c1ccc(C(C)NC(=S)NC2CCCCC2)cc1 (stereo not given) | -2.4 | 1.6 | -1.0 | -21.5 | 0.0 | 31.2
S=C(NCc1ccccc1)NC1CCCc2ccccc21 (stereo not given) | 0.0 | -0.6 | 35.8* | -24.6 | · | 1.3
CCCC(=O)N1N=C(c2ccccc2)CC1c1cn(C)c2ccccc12 (stereo not given) | -1.4 | · | 0.4 | -23.0 | -1.6 | 56.5*
C[C@@H]1CCCCO[C@H](CN(C)C(=O)Nc2ccc(F)cc2)[C@H](C)CN([C@H](C)CO)C(=O)c2cc(NC(=O)CCC(F)(F)F)ccc2O1 | · | -0.9 | · | · | 0.4 | ·
O=C(NCCc1ccccc1)c1ccc2c(=O)[nH]c3c(C(=O)NCC4CCCO4)sc(=S)n3c2c1 (stereo not given) | 61.4* | 1.7 | 0.6 | 0.5 | 5.1 | 1.3
Cc1ccc(C)n1-c1sccc1C(=O)O | 21.2* | · | 2.0 | -4.9 | -3.7 | -18.9
COc1ccc(N=Nc2ccc(N)nc2N)cc1 | -3.7 | -0.3 | -0.1 | -60.1 | 0.0 | -13.1
C[C@@H]1CN([C@@H](C)CO)C(=O)c2cc(C#CC3CCCC3)cnc2O[C@@H]1CN(C)C(=O)c1ccncc1 | · | -0.5 | · | · | -0.5 | ·
CCCCn1c(=S)[nH]c2c(=O)n(C)c(=O)n(C)c21 | -0.7 | 52.4* | · | · | 0.2 | 1.0
NC(=S)N=Nc1c(O)[nH]c2ccc(F)cc12 | 1.0 | 1.2 | 0.8 | 5.3 | · | -9.9
Cc1noc(C)c1NC(=O)Nc1ccc2c(c1)CC(=O)N([C@@H](C)CO)C[C@H](C)[C@@H](CN(C)Cc1ccc(Oc3ccccc3)cc1)O2 | · | · | · | · | 2.4 | ·
CNc1ccc2nc3ccccc3[n+](C)c2c1 | 57.4* | -1.6 | -0.8 | -31.9 | 3.9 | 19.9
CC(=NNC(=S)Nc1cccc(C)c1)c1ccccn1 | -2.1 | -3.1 | 116.5* | 51.8 | · | -7.4
O=S(=O)(O)c1cc(O)c2c(O)c(N=Nc3cc(Cl)ccc3O)c(S(=O)(=O)O)cc2c1 | ? | · | 15.9 | -3.1 | 5.2 | 65.0*
O=C(O)c1[nH]c2ccccc2c1C(c1cc(Br)ccc1O)c1c(C(=O)O)[nH]c2ccccc12 | 35.3* | 0.8 | 17.5 | -7.1 | 1.2 | -7.2
Cc1ccc(C(C)C)cc1NC(=O)Nc1ccc([N+](=O)[O-])cc1 | -0.7 | -1.2 | 150.7* | -9.1 | · | -24.1
Cc1ccc(O)c(NC(=O)C2CC(c3c(F)cccc3Cl)=NO2)c1 (stereo not given) | -5.8 | · | 36.1* | -48.3 | -1.9 | 3.7
C[C@H](CO)N1C[C@H](C)[C@H](CN(C)C(=O)Nc2ccccc2)Oc2ncc(C#Cc3ccc(C(F)(F)F)cc3)cc2C1=O | · | -0.4 | · | · | -3.9 | ·
Nc1nc(Cn2nnc(-c3ccccc3Cl)n2)nc(N2CCOCC2)n1 | -0.1 | · | 0.3 | -1.4 | -1.5 | -3.3
CCCCNC(=O)c1sc(=S)n2c1[nH]c(=O)c1ccccc12 | 24.3* | · | 6.4 | -9.5 | 3.1 | -11.2
